Data on 40 compounds can be found in PubChem BioAssay (Tox21).

Several values for one entry are separate records, joined by “and”; a condition that tells them apart may be missing. Identical values can stand only once. Results filed as inconclusive are left out. A call without a number means that no potency is given here. More than one record can exist for a structure, and the calls need not agree. Activity calls are given as the source filed them. Calls follow the shape of the full dose curve.
Potency is read from the fitted curve at half-maximal effect.

The nature of this assay: p53 small molecule agonists, cell-based qHTS assay with human liver microsomes: qHTS cell viability counter screen (AID 1963579). Also: nearly all actives have a fitted effect of over 45% in size. The conditions noted are these: p53RE-bla HCT-116 viability, ATP luminescence, 16 h, HLM; series mostly up to 66 µM. The text has this:
National Center for Advancing Translational Sciences [NCATS]
Division of Preclinical Innovation [DPI]
U.S. Environmental Protection Agency [EPA]
National Institutes of Environmental Health Sciences [NIEHS]
National Toxicology Program [NTP]
U.S. Food and Drug Administration [FDA]
p53, a tumor suppressor protein, is activated following cellular insult, including DNA damage and other cellular stresses. The activation of p53 regulates cell fate by inducing DNA repair, cell cycle arrest, apoptosis, or cellular senescence. The activation of p53, therefore, is a good indicator of DNA damage and other cellular stresses. […] The activation of the reporter gene under culture conditions can be detected by fluorescence intensity. This cell line was used to screen the Tox21 10K compound library in the condition of presence of human liver microsomes and to identify agonists that activate the p53 signaling pathway after in vitro metabolic activation (Ooka et al., Archive of Toxicology 96:1975-1987, 2022).
Tox21 Assay Protocol Summary:
The p53RE-bla cells were dispensed at 4,000cells/3ul/well in 1536-well black-clear bottom plates. After the assay plates were incubated at 37 C, 5% CO2 incubator for 5 hours, 23 nL of compounds dissolved in DMSO, positive controls or DMSO only was transferred to the assay plate. Following compound addition, 3 uL of human liver microsomes (XenoTech, Kansas City, KS) at final concentration of 0.5 mg/mL and 1uL of B-Nicotinamide adenine dinucleotide 2'-phosphate (NADPH) at final concentration of 0.5 mg/mL were transferred to the assay plate. The plates were incubated at 37 C for 16 hours. 1 uL of LiveBLAzer detection mixture was added to each well and the plates were incubated at room temperature in the dark for 2 h. Fluorescence intensity at 460 and 530 nm emission and 405 nm excitation were measured by an Envision plate reader. For cell viability readout that measures cytotoxicity, 4 ul/well of CellTiter-Glo reagent was added into the assay plates using a Flying Reagent Dispenser. After 30 min incubation at room temperature, the luminescence intensity in the plates was measured using a ViewLux plate reader.
(In general: qHTS replaces the single test concentration by a dilution series.)
For `CN(C)c1ccccc1`, the Potency entry was “inactive”.

`NCc1cccnc1`: the Potency entry is “inactive”.

Regarding `CCCCc1c(C)nc(NCC)[nH]c1=O`, the Potency result was “inactive”.

Regarding `CC1CN1` (stereo not given), the Potency entry was “inactive”.

On to `C[N+](C)(C)CC(=O)O`, for which the Potency result was “inactive”.

As to `CC(C)(C)C(=O)Cl`, the Potency entry was “inactive”.

For `CCOP(=O)(O)OCC` (tested in a mixture with another compound), the Potency result was “inactive and 36.1 µM (active)”.

`CC(C)(c1ccc(OCC2CO2)cc1)c1ccc(OCC2CO2)cc1` (stereo not given): the Potency result is “inactive”.

`COP(=O)(NC(C)=O)SC` (stereo not given): the Potency entry was “inactive”.

For the compound `C[N+](C)(C)CC(=O)[O-]`, the Potency result was “inactive”.

Consider `NC(=S)c1c(Cl)cccc1Cl`, for which the Potency result is “inactive”.

Turning to `CCN(CCO)CCO`, the Potency entry was “inactive”.

Turning to `CN1CCC(N(Cc2ccccc2)c2ccccc2)CC1`, the Potency result was “inactive”.

For `O=[N+]([O-])c1ccc(Cl)c([N+](=O)[O-])c1`, the Potency is 36.9 µM (active) and 40.8 µM (active).

With `[Cd+2].[Cl-].[Cl-]`, the Potency entry was “inactive”.

On to `CN(C)C(=O)C(c1ccccc1)c1ccccc1`, for which the Potency entry was “inactive”.

As for `NC1(c2ccccc2)CCCCC1`, the Potency entry was “inactive”.

Turning to `CN=C=O`, the Potency entry is “inactive”.

Regarding `Cl`, the Potency entry was “inactive”.

Take `CC1CC(=O)O1` (stereo not given): the Potency entry is “inactive”.

For `CCOC(=O)C1OC1(C)c1ccccc1` (stereo not given), the Potency result is “inactive”.

Regarding `CCN(CC)Cc1nccn1-c1ccc([N+](=O)[O-])cc1C(=O)c1ccccc1Cl`, the Potency result is “inactive”.

For `CCCCCCCCCc1ccc(O)cc1`, the Potency entry is “inactive”.

As for `CN(C)CCC#N`, the Potency result is “inactive”.

Regarding `NN=C(N)N`, the Potency entry was “inactive”.

On to `N#Cc1cc([N+](=O)[O-])ccc1N`, for which the Potency entry was “inactive”.

Consider `CC1=C2[C@H]3OC(=O)[C@@H](C)[C@@H]3CC[C@@]2(C)C=CC1=O`, for which the Potency result was “inactive”.

Turning to `Cc1cccc([N+](=O)[O-])c1`, the Potency result was “inactive”.

As for `O=[N+]([O-])c1cc(Cl)ccc1Cl`, the Potency entry was “inactive”.

As for `C=CCCl`, the Potency result was “inactive”.

Take `NC(=O)CF`: the Potency entry is “inactive”.

As to `CCC[CH2][Sn]([Cl])([Cl])[Cl]`, the Potency entry is “inactive”.

For `O=S(=O)(c1ccccc1)c1ccccc1`, the Potency result is “inactive”.

As to `O=c1nc(O)n(Cl)c(=O)n1Cl`, the Potency result is “inactive”.

Take `CC1(C)[C@H](C(=O)O[C@H](C#N)c2cccc(Oc3ccccc3)c2)[C@@H]1C=C(Br)Br`: the Potency entry was “inactive”.

For `CC(C)OC(=O)Nc1ccccc1`, the Potency result was “inactive”.

As to `CN(CCCC(=O)c1cccnc1)N=O`, the Potency result was “inactive”.

Turning to `O=C(Nc1ccc(Br)cc1)c1cc(Br)cc(Br)c1O`, the Potency result is “inactive”.

As for `O=S(=O)(O)C(F)(F)C(F)(F)C(F)(F)C(F)(F)C(F)(F)C(F)(F)C(F)(F)C(F)(F)F`, the Potency entry was “inactive”.

In the case of `Cc1cc(Cl)ccc1O`, the Potency result was “inactive”.
